Results on 15 molecules are retold here after PubChem BioAssay.

Assay [1] deals with Cell division control protein 42 homolog (Homo sapiens) (UniProt P60953). Briefly: activated mutant Cdc42 GTP-binding inhibitors, dose response, biochemical, multiplex bead flow cytometry, Bodipy-FL-GTP (AID 1333). For orientation: In flow cytometry, cells or beads pass a laser one at a time.
The target is the same in assay [2]. Briefly: wildtype Cdc42 GTP-binding inhibitors, dose response, biochemical, multiplex bead flow cytometry, Bodipy-FL-GTP (AID 1334;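 active = fitted half-maximal concentration within the tested range, moderate curve steepness, significant signal drop, and little compound fluorescence or bead-linkage interference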). Conditions: bead-based flow cytometry, Bodipy-FL-GTP binding to GST-Cdc42; at 100 µM (top of the series) unless noted.
Assay [3] addresses GTPase HRas (Homo sapiens) (UniProt P01112). Briefly: inhibitors of GTP binding to wildtype Ras, dose response, biochemical, multiplex bead flow cytometry (AID 1335;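 active = fitted half-maximal concentration within 10 nM to 100 µM, steepness 0.5 to 2, significant signal drop, low assay interference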). The settings on record: bead-based flow cytometry, Bodipy-GTP binding to GST-Ras; at 100 µM (top of the series) unless noted.
The subject of assay [4] is Ras-related protein Rab-7a (dog), GTP binding. Briefly: Rab7 GTP binding inhibitors, potency, dose response, biochemical, wildtype, multiplex bead flow cytometry (AID 1336; call rule not given here).
In assay [5] the target is Ras-related C3 botulinum toxin substrate 1 (Homo sapiens) (UniProt P63000). Briefly: wildtype Rac1 GTP binding inhibitors, dose response, biochemical, multiplex bead flow cytometry (AID 1340;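 active = dose curve with midpoint inside tested range, moderate steepness, plateau gap beyond fit error, low compound glow and bead-link interference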). Conditions: GST-Rac1 beads, Bodipy-FL-GTP binding; at 100 µM (top of the series) unless noted.
Assay [6] concerns the target GTPase HRas (Homo sapiens) (UniProt P01112). Briefly: activated Ras mutant GTP binding inhibitors, dose response, biochemical, multiplex bead flow cytometry (AID 1341;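 active = dose-response curve with midpoint inside the tested range, moderate steepness, significant amplitude and little compound fluorescence or bead-attachment interference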;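 note: GST-tagged constitutively activated Ras mutant immobilized on beads and multiplexed with other GTPases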).

For part of these data: Measured potencies and affinities stand elsewhere. Calls of active or inactive are those of the source.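 Rule for the calls, unless noted: active = fitted half-maximal concentration within the tested dose range, moderate curve steepness, a statistically real signal drop, and little compound fluorescence or tag-binding interference; inactive = the rest.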

Cell division control protein 42 homolog (Homo sapiens), sequence (P60953 whole entry, looked up): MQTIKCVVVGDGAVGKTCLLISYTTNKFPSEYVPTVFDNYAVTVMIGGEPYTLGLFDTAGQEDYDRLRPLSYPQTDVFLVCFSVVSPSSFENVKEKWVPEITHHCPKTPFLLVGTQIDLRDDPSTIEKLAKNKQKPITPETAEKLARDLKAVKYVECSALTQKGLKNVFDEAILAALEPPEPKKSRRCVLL
GTPase HRas (Homo sapiens), sequence (P01112 whole entry, looked up): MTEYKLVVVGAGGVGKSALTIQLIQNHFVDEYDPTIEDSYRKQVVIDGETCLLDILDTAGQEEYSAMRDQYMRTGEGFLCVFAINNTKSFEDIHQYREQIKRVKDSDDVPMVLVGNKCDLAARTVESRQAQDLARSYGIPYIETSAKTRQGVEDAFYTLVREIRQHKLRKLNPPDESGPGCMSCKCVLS

`O=C(O)CCN1C(=O)/C(=C\c2ccc(-c3nc4ccccc4s3)o2)SC1=S`: the outcome in assay [1], in assay [4] and in assay [6] was inactive. Further, the fluorescence, percent of control (lower = inhibition) in assay [2] turned out to be 54.9%. In assay [3], this molecule came in with a GTP binding, percent of control of 63.4%. Moreover, in assay [5], the GTP binding signal, raw median fluorescence (lower = inhibition) (MCF (arbitrary fluorescence units)) came out at 88.8.
In the case of `COc1ccccc1OCc1cccc(C(=O)O)c1`, the call in assay [1], in assay [4] and in assay [6] was inactive. For the same molecule, in assay [2], the fluorescence, percent of control (lower = inhibition) was 64.9%. The molecule further showed a GTP binding, percent of control in assay [3] of 92.8%. In addition, the GTP binding signal, raw median fluorescence (lower = inhibition) (MCF (arbitrary fluorescence units)) in assay [5] was 42.
With `NC(=O)c1cc2ccccc2o/c1=N/NC(=O)c1cccs1`, the result in assay [1], in assay [4] and in assay [6] was inactive. In addition, in assay [2], the fluorescence, percent of control (lower = inhibition) is 33.4%. In assay [3], this molecule gave a GTP binding, percent of control of 69.6%. In assay [5], this molecule gave a GTP binding signal, raw median fluorescence (lower = inhibition) (MCF (arbitrary fluorescence units)) of 167.
For the molecule `COc1cc(NC(=O)c2cccs2)c(OC)cc1NC(=O)CCC(=O)Nc1ccc2ncccc2c1`, the molecule was called inactive in assay [1], in assay [4] and in assay [6]. Besides, the fluorescence, percent of control (lower = inhibition) in assay [2] amounted to 30.9%. Further, in assay [3], the GTP binding, percent of control stood at 69.1%. In assay [5], this molecule yielded a GTP binding signal, raw median fluorescence (lower = inhibition) (MCF (arbitrary fluorescence units)) of 196.
Turning to `C=CCc1cc(/C=C/c2nc(O)c([N+](=O)[O-])c(=O)[nH]2)cc(OC)c1O`, the molecule was called inactive in assay [1], in assay [4] and in assay [6]. In addition, the fluorescence, percent of control (lower = inhibition) in assay [2] was found to be 31.5%. For the same molecule, the GTP binding, percent of control in assay [3] came to 77.1%. In assay [5], the GTP binding signal, raw median fluorescence (lower = inhibition) (MCF (arbitrary fluorescence units)) was found to be 177.
Take `Cc1cc2ccccn2c1C(=O)c1cc([N+](=O)[O-])cc([N+](=O)[O-])c1`: the outcome in assay [1], in assay [4] and in assay [6] was inactive. In assay [2], the fluorescence, percent of control (lower = inhibition) worked out at 37.4%. This molecule also yielded a GTP binding, percent of control in assay [3] of 85.6%. This molecule also had a GTP binding signal, raw median fluorescence (lower = inhibition) (MCF (arbitrary fluorescence units)) in assay [5] of 270.
Take `O=[N+]([O-])c1ccccc1/C=C/C=N/n1c(-c2ccco2)n[nH]c1=S`: the molecule was called inactive in assay [1], in assay [4] and in assay [6]. For the same molecule, in assay [2], the fluorescence, percent of control (lower = inhibition) came to 28.1%. Further, the GTP binding, percent of control in assay [3] worked out at 72.9%. In assay [5], the GTP binding signal, raw median fluorescence (lower = inhibition) (MCF (arbitrary fluorescence units)) worked out at 221.
Regarding `COc1cc2c(cc1OC)-c1cc(NC3CCCCCCC3)nc(=O)n1CC2`, the molecule was called inactive in assay [1], in assay [4] and in assay [6]. The fluorescence, percent of control (lower = inhibition) in assay [2] was 33.3%. Further, the GTP binding, percent of control in assay [3] amounted to 68.6%. The same molecule gave a GTP binding signal, raw median fluorescence (lower = inhibition) (MCF (arbitrary fluorescence units)) in assay [5] of 142.
With `Cc1ccc(C(C)C)c(OCc2ccccc2C(=O)O)c1`, the outcome in assay [1], in assay [4] and in assay [6] was inactive. Further, the fluorescence, percent of control (lower = inhibition) in assay [2] came to 73.5%. In assay [3], this molecule yielded a GTP binding, percent of control of 87%. Moreover, in assay [5], the GTP binding signal, raw median fluorescence (lower = inhibition) (MCF (arbitrary fluorescence units)) was 48.6.
`COc1ccc(C(=O)N/N=c2\oc3ccccc3cc2C(N)=O)cc1`: the result in assay [1], in assay [4] and in assay [6] was inactive. Besides, in assay [2], the fluorescence, percent of control (lower = inhibition) was 36.1%. The same molecule gave a GTP binding, percent of control in assay [3] of 82.6%. This molecule came in with a GTP binding signal, raw median fluorescence (lower = inhibition) (MCF (arbitrary fluorescence units)) in assay [5] of 207.
In the case of `O=C(O)c1cc([N+](=O)[O-])ccc1NCc1ccccc1`, the call in assay [1], in assay [4] and in assay [6] was inactive. In assay [2], the fluorescence, percent of control (lower = inhibition) was 121%. For the same molecule, the GTP binding, percent of control in assay [3] is 149%. For the same molecule, the GTP binding signal, raw median fluorescence (lower = inhibition) (MCF (arbitrary fluorescence units)) in assay [5] was found to be 105.
As to `Nc1nn2c(-c3ccccc3)cc(=O)[nH]c2c1N=Nc1ccc(O)cc1`, the outcome in assay [1], in assay [4] and in assay [6] was inactive. For the same molecule, the fluorescence, percent of control (lower = inhibition) in assay [2] came to 33.3%. This molecule returned a GTP binding, percent of control in assay [3] of 75.4%. In addition, in assay [5], the GTP binding signal, raw median fluorescence (lower = inhibition) (MCF (arbitrary fluorescence units)) was 188.
`COc1cc(/C=C/C(=O)Nc2ccc3nc4n(c(=O)c3c2)CCCC4)cc(OC)c1OC`: the call in assay [1], in assay [4] and in assay [6] was inactive. Besides, the fluorescence, percent of control (lower = inhibition) in assay [2] came to 32.7%. Besides, the GTP binding, percent of control in assay [3] was 72%. The molecule also returned a GTP binding signal, raw median fluorescence (lower = inhibition) (MCF (arbitrary fluorescence units)) in assay [5] of 200.
For `Cc1nc2nc(SCC(=O)O)nn2c(C)c1Cc1c(F)cccc1Cl`, the molecule was called inactive in assay [1], in assay [4] and in assay [6]. Moreover, the fluorescence, percent of control (lower = inhibition) in assay [2] is 28.4%. In assay [3], the GTP binding, percent of control was 75.3%. The same molecule gave a GTP binding signal, raw median fluorescence (lower = inhibition) (MCF (arbitrary fluorescence units)) in assay [5] of 221.
Consider `CN1/C(=C\C=C(/C#N)C(=O)Nc2ccc(Cl)cc2)C(C)(C)c2ccccc21`, for which the call in assay [1], in assay [4] and in assay [6] was inactive. Further, the fluorescence, percent of control (lower = inhibition) in assay [2] amounted to 76.8%. Moreover, the GTP binding, percent of control in assay [3] came to 80%. The GTP binding signal, raw median fluorescence (lower = inhibition) (MCF (arbitrary fluorescence units)) in assay [5] came out at 226.
